PubChem BioAssay (Tox21)
Inconclusive results are not listed. The source made the active and inactive calls. Unless noted, calls come from the whole dose curve.

Legend:
[1] = Nuclear factor erythroid 2-related factor 2/antioxidant responsive element (Nrf2/ARE) small molecule agonists: luciferase reporter gene qHTS assay in human keratinocytes (AID 1919969); note: nearly all actives have a fitted effect of over 35% in size; note: potency is the fitted concentration of half-maximal effect
[2] = target: Gonadotropin-releasing hormone receptor (Homo sapiens) (UniProt P30968); assay: Human gonadotropin-releasing hormone receptor (GnRHR) small molecule agonists, calcium flux assay in GnRHR-HEK293 cells (AID 1920063); note: nearly all actives have a fitted effect of over 35% in size
Gonadotropin-releasing hormone receptor (Homo sapiens), sequence (P30968 whole entry, looked up): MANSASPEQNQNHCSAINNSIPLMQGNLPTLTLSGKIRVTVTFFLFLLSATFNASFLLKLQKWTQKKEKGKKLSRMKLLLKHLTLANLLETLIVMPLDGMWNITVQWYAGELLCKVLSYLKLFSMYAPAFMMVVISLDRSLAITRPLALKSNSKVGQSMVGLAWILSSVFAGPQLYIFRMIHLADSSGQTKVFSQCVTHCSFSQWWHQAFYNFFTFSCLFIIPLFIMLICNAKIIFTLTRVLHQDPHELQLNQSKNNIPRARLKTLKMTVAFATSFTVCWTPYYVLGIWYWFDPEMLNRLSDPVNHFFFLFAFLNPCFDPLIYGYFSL
In short: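 Stable human GnRHR HEK293 line. 18 h plating, then calcium dye for 1 h at 37 C. Agonist-mode compound addition from DMSO stocks; fluorescence monitored 3 min.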

[3] = target: KiSS-1 receptor (Homo sapiens) (UniProt Q969F8); assay: Human kisspeptin (KISS1R) small molecule agonists, calcium flux assay in KISS1R-HEK293 cells (AID 1920064; active = well fitted activation curve with a large enough effect in the repeat runs)
KiSS-1 receptor (Homo sapiens), sequence (Q969F8 whole entry, looked up): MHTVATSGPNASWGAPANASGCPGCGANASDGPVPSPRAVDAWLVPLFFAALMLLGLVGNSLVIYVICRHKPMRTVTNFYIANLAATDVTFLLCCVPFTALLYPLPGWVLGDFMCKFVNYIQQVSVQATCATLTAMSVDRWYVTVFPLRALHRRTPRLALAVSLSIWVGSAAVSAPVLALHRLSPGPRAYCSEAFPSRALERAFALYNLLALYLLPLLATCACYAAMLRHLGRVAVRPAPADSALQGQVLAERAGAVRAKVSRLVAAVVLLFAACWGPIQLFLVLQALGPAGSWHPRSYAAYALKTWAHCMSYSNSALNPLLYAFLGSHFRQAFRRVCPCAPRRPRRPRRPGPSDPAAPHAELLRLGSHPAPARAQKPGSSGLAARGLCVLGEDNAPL
In short: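 After overnight (18 h) culture at 37 C/5% CO2, human KISS1R-HEK293 cells received calcium dye for 1 h, then test compound; emission at 540 nm (excitation 480 nm) was tracked for 3 min.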

[4] = G protein-coupled receptor (GPCR) small molecule agonists, calcium flux assay: HEK293 wild type cell line counter screen (AID 1920065)
In short: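 Following 18 h incubation at 37 C/5% CO2, plates got calcium dye for 1 h; compounds, ATP or DMSO were then pinned in and fluorescence followed kinetically (480/540 nm).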

[5] = p53 small molecule agonists, cell-based qHTS assay with rat liver microsomes (AID 1963578)
In short: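 p53RE-bla cells were exposed to compounds together with rat liver microsomes (0.5 mg/mL final) and NADPH (0.5 mg/mL final) for 16 h at 37 C, then read by LiveBLAzer beta-lactamase fluorescence after 2 h at room temperature.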

[6] = p53 small molecule agonists, cell-based qHTS assay with human liver microsomes: qHTS cell viability counter screen (AID 1963579); note: nearly all actives have a fitted effect of over 45% in size
In short: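 p53RE-bla cells (4,000/well) were pre-incubated 5 h at 37 C, then given compounds in DMSO plus human liver microsomes (0.5 mg/mL final) and NADPH (0.5 mg/mL final) for 16 h at 37 C. Viability was read by CellTiter-Glo luminescence.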

[7] = p53 small molecule agonists, cell-based qHTS assay with rat liver microsomes: qHTS cell viability counter screen (AID 1963580); note: nearly all actives have a fitted effect of over 45% in size
In short: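 Luminescent ATP readout (CellTiter-Glo, 30 min at room temperature) reports viability of p53RE-bla HCT-116 cells after 16 h at 37 C with test compounds under metabolic activation by rat liver microsomes and NADPH at 0.5 mg/mL final each.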

[8] = p53 small molecule agonists, cell-based qHTS assay: qHTS cell viability counter screen (AID 1963581); note: nearly all actives have a fitted effect of over 45% in size; note: potency is the fitted concentration of half-maximal effect
In short: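 qHTS counter screen: 16 h compound exposure at 37 C of p53RE-bla HCT-116 cells (4,000 per well, seeded 5 h prior), cell viability by ATP luminescence.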

[9] = target: 5-hydroxytryptamine receptor 2A (Homo sapiens) (UniProt P28223); assay: 5-hydroxytryptamine receptor 2A (HTR2A) small molecule agonists, cell-based qHTS assay (AID 1963587); note: nearly all actives have a fitted effect of over 30% in size
5-hydroxytryptamine receptor 2A (Homo sapiens), sequence (P28223 whole entry, looked up): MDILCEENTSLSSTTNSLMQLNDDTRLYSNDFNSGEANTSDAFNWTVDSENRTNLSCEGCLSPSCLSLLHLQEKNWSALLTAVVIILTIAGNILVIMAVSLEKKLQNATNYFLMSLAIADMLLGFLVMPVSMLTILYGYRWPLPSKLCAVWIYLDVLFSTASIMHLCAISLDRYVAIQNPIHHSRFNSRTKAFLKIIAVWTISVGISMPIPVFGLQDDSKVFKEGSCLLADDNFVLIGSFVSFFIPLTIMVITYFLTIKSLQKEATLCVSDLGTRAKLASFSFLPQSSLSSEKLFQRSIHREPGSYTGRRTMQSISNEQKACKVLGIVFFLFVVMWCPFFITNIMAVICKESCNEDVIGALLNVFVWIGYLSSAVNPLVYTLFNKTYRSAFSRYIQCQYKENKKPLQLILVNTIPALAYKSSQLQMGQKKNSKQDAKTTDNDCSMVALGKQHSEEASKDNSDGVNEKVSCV
In short: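 HTR2A-CHO cells, plated 18 h at 37 C/5% CO2, dye-loaded 1 h at 37 C; compounds in DMSO added by pin tool (agonist mode). Intracellular calcium flux read as kinetic fluorescence on FDSS over 2 min at 1 s intervals.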

[10] = target: Muscarinic acetylcholine receptor M1 (Homo sapiens) (UniProt P11229); assay: Cholinergic receptor muscarinic 1 (CHRM1) small molecule antagonists, cell-based qHTS assay (AID 1963588); note: nearly all actives have a fitted effect of over 40% in size
Muscarinic acetylcholine receptor M1 (Homo sapiens), sequence (P11229 whole entry, looked up): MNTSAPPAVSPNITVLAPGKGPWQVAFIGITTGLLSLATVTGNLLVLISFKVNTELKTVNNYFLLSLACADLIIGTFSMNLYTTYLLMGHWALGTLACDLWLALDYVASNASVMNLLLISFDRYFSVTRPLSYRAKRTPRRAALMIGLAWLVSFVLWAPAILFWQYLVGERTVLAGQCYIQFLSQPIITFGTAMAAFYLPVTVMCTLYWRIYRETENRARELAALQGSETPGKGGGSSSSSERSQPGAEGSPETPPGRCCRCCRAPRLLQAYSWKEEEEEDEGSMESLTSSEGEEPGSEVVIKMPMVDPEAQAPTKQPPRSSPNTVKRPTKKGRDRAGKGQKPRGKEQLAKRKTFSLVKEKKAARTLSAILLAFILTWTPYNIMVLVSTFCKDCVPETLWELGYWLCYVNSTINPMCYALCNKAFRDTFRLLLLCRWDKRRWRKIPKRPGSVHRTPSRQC
In short: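 Compounds were tested at 15 concentrations in three independent runs. Dye-loaded CHRM1-CHO cells were exposed 5 min at room temperature before stimulation by acetylcholine added at 50nM. Intracellular calcium was read kinetically on FDSS for 3 min.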

[11] = target: Muscarinic acetylcholine receptor M1 (Homo sapiens) (UniProt P11229); assay: Cholinergic receptor muscarinic 1 (CHRM1) small molecule agonists, cell-based qHTS assay (AID 1963589); note: nearly all actives have a fitted effect of over 35% in size
In short: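 Kinetic fluorescence (1 s intervals) of calcium-sensitive dye in human M1 CHO cells after compound addition; cells pre-incubated 18 h at 37 C/5% CO2 and dye-loaded 1 h.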

[12] = target: Beta-2 adrenergic receptor (Homo sapiens) (UniProt P07550); assay: Adrenergic beta2 receptor (ADRB2) small molecule antagonists, cell-based qHTS assay (AID 1963592); note: nearly all actives have a fitted effect of over 50% in size; note: potency is the fitted concentration of half-maximal effect
Beta-2 adrenergic receptor (Homo sapiens), sequence (P07550 whole entry, looked up): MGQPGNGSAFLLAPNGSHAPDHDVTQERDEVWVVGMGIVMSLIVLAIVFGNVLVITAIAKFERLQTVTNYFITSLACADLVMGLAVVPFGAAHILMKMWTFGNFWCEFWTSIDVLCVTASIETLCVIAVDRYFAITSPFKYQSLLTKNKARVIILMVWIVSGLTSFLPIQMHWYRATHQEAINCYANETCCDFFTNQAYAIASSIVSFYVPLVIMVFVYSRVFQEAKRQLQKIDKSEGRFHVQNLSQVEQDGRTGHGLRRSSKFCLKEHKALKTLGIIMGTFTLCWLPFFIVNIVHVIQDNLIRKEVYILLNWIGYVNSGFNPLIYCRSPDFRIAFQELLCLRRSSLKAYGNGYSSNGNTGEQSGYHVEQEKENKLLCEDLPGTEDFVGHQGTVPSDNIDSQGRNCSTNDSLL
In short: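 Assay format: CHO-ADRB2 cells, 18-20hr seeding at 37C/5% CO2, then compound plus 1nM isoproterenol agonist mix for 0.5hr RT. Homogeneous time-resolved fluorescence cAMP detection after 1hr, expressed as 665/615 nm ratio.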

[13] = target: Beta-2 adrenergic receptor (Homo sapiens) (UniProt P07550); assay: Adrenergic beta2 receptor (ADRB2) small molecule agonists, cell-based qHTS assay (AID 1963593);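 note: CHO cells stably overexpressing human ADRB2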
In short: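 CHO cells stably over-expressing ADRB2 were plated overnight at 37C, then dosed with compounds plus a stimulation mix containing 100uM IBMX and 25uM Ro-20-1724 for 0.5hr at room temperature. cAMP was measured by HTRF competition, 1hr.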

[14] = target: D(2) dopamine receptor (Homo sapiens) (UniProt P14416); assay: Dopamine D2 receptor (DRD2) small molecule agonists, cell-based qHTS assay (AID 1963594); note: nearly all actives have a fitted effect of over 35% in size
D(2) dopamine receptor (Homo sapiens), sequence (P14416 whole entry, looked up): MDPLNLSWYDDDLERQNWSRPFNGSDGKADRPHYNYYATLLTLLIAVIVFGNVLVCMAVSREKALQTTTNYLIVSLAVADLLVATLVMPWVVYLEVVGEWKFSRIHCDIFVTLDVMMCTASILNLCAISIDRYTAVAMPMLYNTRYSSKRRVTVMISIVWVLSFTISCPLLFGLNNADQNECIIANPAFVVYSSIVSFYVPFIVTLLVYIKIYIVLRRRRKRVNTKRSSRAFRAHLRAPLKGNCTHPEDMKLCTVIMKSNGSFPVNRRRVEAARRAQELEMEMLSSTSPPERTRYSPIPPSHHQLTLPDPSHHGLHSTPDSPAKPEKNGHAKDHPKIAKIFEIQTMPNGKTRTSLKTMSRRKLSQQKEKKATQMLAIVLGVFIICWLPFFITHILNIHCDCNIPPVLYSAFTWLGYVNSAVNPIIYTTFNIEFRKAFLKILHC
In short: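 HEK293 cells stably expressing DRD2 were cultured 24 h at 37 C, then given Ro20-1724 (0.1 mM final) and compounds for 10 min at room temperature. NKH477 (200nM) was then added for 30 min. cAMP was read by HTRF.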

[15] = target: D(2) dopamine receptor (Homo sapiens) (UniProt P14416); assay: Dopamine D2 receptor (DRD2) small molecule antagonists, cell-based qHTS assay (AID 1963595; active = well fitted inhibition curve with a large enough effect in the signal ratio in the repeat runs, with a control signal flat; the % refers to the signal ratio; note: potency is the fitted concentration of half-maximal effect)
In short: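 Antagonist mode in DRD2-HEK293 cells: after compound addition with 0.1 mM Ro20-1724, cells received quinpirole (12 nM) and NKH477 (200 nM) for 30 min at room temperature; HTRF cAMP read after 1 h detection.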

[16] = p53 small molecule agonists, cell-based qHTS assay with human liver microsomes (AID 1963577)
In short: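 p53RE-bla reporter cells were pre-incubated 5 h at 37 C, then treated with compounds plus human liver microsomes (0.5 mg/mL final) and NADPH (0.5 mg/mL final) for 16 h at 37 C. Beta-lactamase activity was read by LiveBLAzer fluorescence after 2 h at room temperature.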

[17] = target: 5-hydroxytryptamine receptor 2A (Homo sapiens) (UniProt P28223); assay: 5-hydroxytryptamine receptor 2A (HTR2A) small molecule antagonists, cell-based qHTS assay (AID 1963586); note: nearly all actives have a fitted effect of over 45% in size; note: potency is the fitted concentration of half-maximal effect
In short: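 CHO cells stably expressing human HTR2A were plated for 18 h at 37 C, then loaded with calcium dye for 1 h. Compounds were preincubated 5 min at room temperature before DOI (4 nM solution) was added. Kinetic fluorescence was read for 3 min.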

[18] = cAMP Responsive Elements (CRE) small molecule agonists, cell-based qHTS assay (AID 1963590)
In short: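 Test agents in DMSO were incubated 3 h at 37 C/5% CO2 with CRE-bla HEK 293T cells seeded 18 h earlier; LiveBLAzer B/G FRET substrate was added and read after 2 h at room temperature.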

[19] = cAMP Responsive Elements (CRE) small molecule antagonists, cell-based qHTS assay (AID 1963591; active = well fitted inhibition curve with a large enough effect in the signal ratio in the repeat runs, not every such curve was filed as active; the % refers to the signal ratio)
In short: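 Reporter line CRE-bla HEK 293T in dialyzed-FBS DMEM; cells preincubated 18 h, treated 3 h with compound plus NKH477 (0.25 uM final); LiveBLAzer FRET, 2 h RT.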

[20] = p53 small molecule agonists, cell-based qHTS assay (AID 1963582; active = well fitted activation curve with a large enough effect in the signal ratio in the repeat runs, not every such curve was filed as active; the % refers to the signal ratio)
In short: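 Measured: fluorescence from cleaved LiveBLAzer substrate. System: p53RE-bla cells, 16 h compound treatment at 37 C, 2 h substrate step at room temperature.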

Measured: Potency

NS(=O)(=O)c1cc(C(=O)NN2C[C@H]3[C@H]4CCC(C4)[C@H]3C2)ccc1Cl
not listed: [16] | [17] | [18] | [19] | [20]
inactive: all other assays above

Nc1cc(S(=O)(=O)O)ccc1O
not listed: [5] | [13] | [20]
inactive: all other assays above

COC(=O)C1=C(C)NC(C)=C(C(=O)OCCN2CCN(C(c3ccccc3)c3ccccc3)CC2)C1c1cccc([N+](=O)[O-])c1 (centres undefined)
active: [17] 8.18 µM
not listed: [3] | [14] | [15] | [18] | [20]
inactive: all other assays above

CC(=O)C1C(=O)C=C(C)OC1=O (centres undefined)
not listed: [13] | [16]
inactive: all other assays above

CC(C)CC(C)CC(C)CC(C)COC(=O)c1ccccc1C(=O)OCC(C)CC(C)CC(C)CC(C)C (centres undefined)
not listed: [3] | [6] | [8]
inactive: all other assays above

CC(C)(C)c1n[nH]c(=S)n(N)c1=O
not listed: [1] | [5] | [19]
inactive: all other assays above

COc1cc(N)c(Cl)cc1C(=O)NC1CCN(CCCOc2ccc(F)cc2)CC1OC (centres undefined)
active: [12] 23.7 µM | [15] 11.9 µM
not listed: [4] | [9] | [10] | [11] | [13] | [17] | [18]
inactive: all other assays above

CC(=O)[C@H]1CC[C@H]2[C@@H]3C[C@H](C)C4=CC(=O)CC[C@]4(C)[C@H]3[C@@H](O)C[C@]12C
not listed: [1] | [9] | [14] | [16] | [17] | [19]
inactive: all other assays above

O=C(O)C1(C(=O)O)CCC1.[NH2-].[NH2-].[Pt+2]
not listed: [5] | [8] | [10] | [11] | [13] | [14] | [15] | [19]
inactive: all other assays above

CC(C)(C(=O)c1cccnc1)c1cccnc1
not listed: [5] | [6] | [9] | [10] | [11] | [13] | [17]
inactive: all other assays above

CC(=O)Nc1ccc(S(=O)(=O)Nc2cc(C)on2)cc1
not listed: [1] | [3] | [11] | [12] | [13]
inactive: all other assays above

CCN(CC)C(=O)N(CC)CC
not listed: [1] | [13] | [20]
inactive: all other assays above

CCCCCCCCCC=O
not listed: [2] | [18] | [19]
inactive: all other assays above

CCc1nn(C2CCCCC2)c2cc(C3(C#N)CCC(C(=O)O)CC3)ccc12 (centres undefined)
inactive: [1] | [2] | [3] | [4] | [16] | [7] | [9] | [11] | [12] | [14] | [15]

OCc1ccccn1
not listed: [2] | [4] | [6] | [13]
inactive: all other assays above

COc1cnc(NS(=O)(=O)c2ccc(N)cc2)nc1
not listed: [5] | [6] | [8]
inactive: all other assays above

C=CC(=O)OCCOCC(CC)(COCCOC(=O)C=C)COCCOC(=O)C=C
active: [1] 12.7 µM
not listed: [3] | [6] | [8] | [10] | [13] | [18] | [19] | [20]
inactive: all other assays above

c1ccc(C(O[C@H]2CCCN(CCc3ccc4c(c3)OCO4)C2)c2ccccc2)cc1
active: [17] 9.18 µM
not listed: [10] | [12] | [13] | [16] | [20]
inactive: all other assays above

CCOC(=O)O[C@H](C)OC(=O)c1ccc2c(c1)cc(C(=O)NC1CCN(C(C)C)CC1)n2Cc1cc(-c2ccc(Cl)s2)on1
active: [8] 38.1 µM | [15] 50.9 µM
inactive: [1] | [2] | [3] | [4] | [16] | [6] | [17] | [9] | [11]

CN1CCN(c2cc3c(cc2F)c(=O)c(C(=O)O)cn3-c2ccc(F)cc2)CC1
not listed: [2] | [9] | [13] | [14] | [16] | [18] | [19]
inactive: all other assays above

OC[C@@H](O)[C@H](O)[C@@H](O)[C@@H](O)CO
not listed: [2] | [3] | [7] | [9] | [10] | [11] | [17]
inactive: all other assays above

CO[C@H]1O[C@H](CO)[C@@H](O)[C@H](O)[C@H]1O
not listed: [2] | [13] | [17]
inactive: all other assays above

CC/C(=C\C(=N/O)C(N)=O)C(C)[N+](=O)[O-] (centres undefined)
not listed: [2] | [6] | [13]
inactive: all other assays above

CCOC(=O)C1CC(=O)C(=C(O)C2CC2)C(=O)C1 (centres undefined)
not listed: [5] | [18]
inactive: all other assays above

O=C1Nc2cc(Cl)ccc2Oc2ccccc21
not listed: [1] | [8] | [11] | [13] | [17] | [19]
inactive: all other assays above

CN=C(NC#N)Nc1ccc(C2=NNC(=O)CC2C)cc1 (centres undefined)
not listed: [1] | [7] | [10] | [13] | [14] | [15] | [20]
inactive: all other assays above

Cc1ccnc2ccccc12
active: [1] 68.4 µM
not listed: [6] | [16] | [17]
inactive: all other assays above

Cc1[nH]cnc1CN1CCc2c(c3ccccc3n2C)C1=O
not listed: [2] | [9] | [10] | [11] | [17]
inactive: all other assays above
